# Measurements taken from PubChem BioAssay.
# Values joined by “and” are separate entries in the source; they are usually repeats but may differ in a detail not shown here. Equal entries are not always repeated. Records with an inconclusive call do not appear. Active and inactive are the calls of the source.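 Rule for the calls, unless noted: active = normalized viability below 100% at a tested concentration; inactive = the rest.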
# How the values were obtained:
# [1] = growth inhibition of DIPG glioma cells, dose response, cell-based, SU-DIPG-XVII, MIPE5.0, CellTiter-Glo, qHTS (AID 1347060; cut-off not given, nearly all actives have AC50 up to about 26 µM;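 for AC50: cells exposed to compound for 48 hours before viability readout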); details: SU-DIPG-XVII viability, CellTiter-Glo ATP luminescence
# [2] = growth inhibition of DIPG glioma cells, dose response, cell-based, JHH-DIPG-1, MIPE4.0, CellTiter-Glo, qHTS (AID 1347062; cut-off not given, nearly all actives have AC50 up to about 27 µM;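 for AC50: cells exposed to compound for two days before readout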); details: JHH-DIPG-1 viability, CellTiter-Glo ATP luminescence
# [3] = growth inhibition of DIPG glioma cells, dose response, cell-based, SU-DIPG-IV, MIPE4.0, CellTiter-Glo, qHTS (AID 1347063; cut-off not given, nearly all actives have AC50 up to about 30 µM;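 note: compound exposure lasted 48 hours before the viability readout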); details: SU-DIPG-IV viability, CellTiter-Glo ATP luminescence
# [4] = SU-DIPG-VI glioma cell viability, MIPE4.0 library, CellTiter-Glo luminescence, qHTS (AID 1347066; cut-off not given, nearly all actives have AC50 up to about 30 µM;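 note: cells exposed to compound for 48 hours before readout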); details: CellTiter-Glo ATP luminescence
# [5] = JHH-DIPG-1 glioma cell viability, MIPE5.0 library, CellTiter-Glo luminescence, qHTS (AID 1347067; cut-off not given, nearly all actives have AC50 up to about 26 µM;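 note: cells exposed to compound for 48 hours before readout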); details: JHH-DIPG-1 glioma viability, CellTiter-Glo ATP luminescence
# [6] = SU-DIPG-XXV glioma cell viability, MIPE5.0 library, qHTS (AID 1347068; cut-off not given, nearly all actives have IC50 up to about 30 µM;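 for IC50: cells exposed to compound for 48 hours before viability readout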)
# [7] = sensitizers of A549 cells to miR-34 induction, primary screen, imaging, A549 dox-inducible miR-34, nuclei and caspase counts (AID 1347080;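 active = compounds whose cell count with miR-34 switched on is under 0.7 times the count with it off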); details: A549 miR-34 inducible, Hoechst nuclei count, 48 h
# [8] = survival rescue of mitochondrial mutant cells in low glucose, primary screen, MELAS cybrids, Rieske KO mouse fibroblasts, CellTiter-Glo (AID 1508586;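 active = mean z-score across replicates of 1.96 or higher in either the MELAS or the Rieske mutant cell line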;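 note: z relative to plate mean and SD of compound and empty wells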)
# [9] = viability loss in pontine glioma line – cell-based, SU-DIPG-XXV, MIPE5.0, CellTiter-Glo, qHTS, dose response (AID 1347065; cut-off not given, nearly all actives have AC50 up to about 26 µM;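 note: cells exposed to compound for 48 hours before ATP readout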); details: CellTiter-Glo ATP luminescence
# [10] = modifiers of HSF1 nuclear foci, imaging, Selleck Cancer Library (AID 1347162; in the data active = plate-normalised HSF1 focus index below about 0.46); details: human cells, at 10 µM; SSMD: measured here: HSF1 foci SSMD mean; cell count: measured here: cell number; plate-normalised HSF1 focus index: stronger effect = lower value
# [11] = ovarian cancer cell viability with rucaparib, profiling panel, oncology-focused library, rucaparib conditional (AID 1508598); details: patient-derived ovarian cancer cells, CellTiter-Glo viability, 144 h, stronger effect = lower value
# [12] = stronger effect = lower value, cell number ratio, induced over uninduced
# [13] = measured here: relative caspase fold change +Dox/-Dox
# [14] = measured here: total cells with miR-34 induction, stronger effect = lower value
# [15] = measured here: total cells without miR-34 induction
# [16] = MELAS cybrid survival, CellTiter-Glo 48 h, stronger effect = higher value
# [17] = Rieske KO mouse fibroblast survival, CellTiter-Glo 72 h
smiles,measurement,setting,value
CCCCCCCCCCCC(CC1OC(=O)C1CCCCCC)OC(=O)C(CC(C)C)NC=O (stereo unspecified),outcome,[1],inactive
same,outcome,[2],inactive
same,outcome,[3],inactive
same,outcome,[4],inactive
same,outcome,[5],inactive
same,outcome,[6],inactive
same,fold change,[7]; [12],0.897 (inactive) and 0.881 (inactive)
same,fold change,[7]; [13],2.53 and 0.818
same,cell count,[7]; [14],9250 and 6710
same,cell count,[7]; [15],10300 and 7610
same,z-score,[8]; [16],1.14 (inactive)
same,z-score,[8]; [17],-1.74
C[C@H]1[C@H](OC(=O)CCC(=O)O)O[C@@H]2O[C@@]3(C)CC[C@H]4[C@H](C)CC[C@@H]1[C@@]24OO3,AC50,[1],3.72 µM (active)
same,AC50,[2],14.8 µM (active)
same,AC50,[3],3.72 µM (active)
same,AC50,[9],13.2 µM (active)
same,outcome,[4],inactive
NC(=O)N1CCC(CC(=O)N2CCC([C@H]3c4ncc(Br)cc4CCc4cc(Cl)cc(Br)c43)CC2)CC1,AC50,[1],18.6 µM (active)
same,AC50,[2],23.5 µM (active)
same,AC50,[3],18.7 µM (active)
same,AC50,[9],16.6 µM (active)
same,AC50,[4],16.6 µM (active)
same,AC50,[5],23.5 µM (active)
O=C(NC1CCNCC1)c1[nH]ncc1NC(=O)c1c(Cl)cccc1Cl,AC50,[1],6.61 µM (active)
same,AC50,[2],0.418 µM (active)
same,AC50,[3],0.935 µM (active)
same,AC50,[9],7.42 µM (active)
same,outcome,[4],inactive
same,AC50,[5],1.86 µM (active)
same,IC50,[6],4.68 µM (active)
same,fold change,[7]; [12],1.06 (inactive)
same,fold change,[7]; [13],0.925
same,cell count,[7]; [14],1340
same,cell count,[7]; [15],1260
same,SSMD,[10],-4.94
same,cell count,[10],7300
same,plate-normalised HSF1 focus index,[10],0.823 (inactive)
same,z-score,[8]; [16],0.31 (inactive)
same,z-score,[8]; [17],-1.14
same,viability,"[11]; at 0.000305 µM, OCI-C5x cells, with rucaparib 10 µM, 100% = cells with rucaparib alone",126% (inactive)
same,viability,"[11]; at 0.000305 µM, OCI-C5x cells, without rucaparib",105% (inactive)
same,viability,"[11]; at 0.000305 µM, OCI-P5x cells, with rucaparib 20 µM, 100% = cells with rucaparib alone",89.7% (active)
same,viability,"[11]; at 0.000305 µM, OCI-P5x cells, without rucaparib",97.4% (active)
same,viability,"[11]; at 0.00122 µM, OCI-C5x cells, with rucaparib 10 µM, 100% = cells with rucaparib alone",116% (inactive)
same,viability,"[11]; at 0.00122 µM, OCI-C5x cells, without rucaparib",113% (inactive)
same,viability,"[11]; at 0.00122 µM, OCI-P5x cells, with rucaparib 20 µM, 100% = cells with rucaparib alone",95.9% (active)
same,viability,"[11]; at 0.00122 µM, OCI-P5x cells, without rucaparib",103% (inactive)
same,viability,"[11]; at 0.00488 µM, OCI-C5x cells, with rucaparib 10 µM, 100% = cells with rucaparib alone",118% (inactive)
same,viability,"[11]; at 0.00488 µM, OCI-C5x cells, without rucaparib",117% (inactive)
same,viability,"[11]; at 0.00488 µM, OCI-P5x cells, with rucaparib 20 µM, 100% = cells with rucaparib alone",103% (inactive)
same,viability,"[11]; at 0.00488 µM, OCI-P5x cells, without rucaparib",105% (inactive)
same,viability,"[11]; at 0.0195 µM, OCI-C5x cells, with rucaparib 10 µM, 100% = cells with rucaparib alone",110% (inactive)
same,viability,"[11]; at 0.0195 µM, OCI-C5x cells, without rucaparib",118% (inactive)
same,viability,"[11]; at 0.0195 µM, OCI-P5x cells, with rucaparib 20 µM, 100% = cells with rucaparib alone",96.7% (active)
same,viability,"[11]; at 0.0195 µM, OCI-P5x cells, without rucaparib",99% (active)
same,viability,"[11]; at 0.0781 µM, OCI-C5x cells, with rucaparib 10 µM, 100% = cells with rucaparib alone",108% (inactive)
same,viability,"[11]; at 0.0781 µM, OCI-C5x cells, without rucaparib",118% (inactive)
same,viability,"[11]; at 0.0781 µM, OCI-P5x cells, with rucaparib 20 µM, 100% = cells with rucaparib alone",93.7% (active)
same,viability,"[11]; at 0.0781 µM, OCI-P5x cells, without rucaparib",89.4% (active)
same,viability,"[11]; at 0.313 µM, OCI-C5x cells, with rucaparib 10 µM, 100% = cells with rucaparib alone",86.2% (active)
same,viability,"[11]; at 0.313 µM, OCI-C5x cells, without rucaparib",99.6% (active)
same,viability,"[11]; at 0.313 µM, OCI-P5x cells, with rucaparib 20 µM, 100% = cells with rucaparib alone",88% (active)
same,viability,"[11]; at 0.313 µM, OCI-P5x cells, without rucaparib",78.2% (active)
same,viability,"[11]; at 1.25 µM, OCI-C5x cells, with rucaparib 10 µM, 100% = cells with rucaparib alone",10.3% (active)
same,viability,"[11]; at 1.25 µM, OCI-C5x cells, without rucaparib",13.9% (active)
same,viability,"[11]; at 1.25 µM, OCI-P5x cells, with rucaparib 20 µM, 100% = cells with rucaparib alone",20.4% (active)
same,viability,"[11]; at 1.25 µM, OCI-P5x cells, without rucaparib",15.8% (active)
same,viability,"[11]; at 5 µM, OCI-C5x cells, with rucaparib 10 µM, 100% = cells with rucaparib alone",13% (active)
same,viability,"[11]; at 5 µM, OCI-C5x cells, without rucaparib",12.2% (active)
same,viability,"[11]; at 5 µM, OCI-P5x cells, with rucaparib 20 µM, 100% = cells with rucaparib alone",17.1% (active)
same,viability,"[11]; at 5 µM, OCI-P5x cells, without rucaparib",14% (active)
